The text below walks through data of PubChem BioAssay (Tox21).

Assay [1] in a line: qHTS assay to identify small molecule antagonists of the glucocorticoid receptor (GR) signaling pathway - cell viability counter screen (AID 720693). Further: nearly all actives have a fitted effect of over 55% in size. Further: potency means the concentration at half of the fitted maximal effect. Background: In qHTS, concentration-response curves come from the screen itself.
Assay [2] is described as follows: qHTS assay for identifying genotoxic compounds that show differential cytotoxicity against isogenic chicken DT40 cell lines with known DNA damage response pathways - wild type cell line (AID 743012). Further: nearly all actives have a fitted effect of over 60% in size. Further: potency means the concentration at half of the fitted maximal effect. Summed up:
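First, wild type DT40 cells were plated at 300 per well and equilibrated about 0.5 h at 37 C/5% CO2. Next, compounds in DMSO were added and exposure lasted 40 h. Finally, CellTiter-Glo was added for 30 min at room temperature and luminescence recorded.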

Assay [3] in a line: qHTS assay for identifying genotoxic compounds that show differential cytotoxicity against isogenic chicken DT40 cell lines with known DNA damage response pathways - Rev3 mutant cell line (AID 743014). Further: nearly all actives have a fitted effect of over 55% in size. Further: potency means the concentration at half of the fitted maximal effect.
Assay [4] can be described thus: qHTS assay for identifying genotoxic compounds that show differential cytotoxicity against isogenic chicken DT40 cell lines with known DNA damage response pathways - Rad54/Ku70 mutant cell line (AID 743015). Further: nearly all actives have a fitted effect of over 60% in size. Further: potency means the concentration at half of the fitted maximal effect.
The nature of assay [5]: qHTS assay to identify small molecule antagonists of the androgen receptor (AR) signaling pathway - cell viability counter screen (AID 743033; further: nearly all actives have a fitted effect of over 45% in size; further: potency means the concentration at half of the fitted maximal effect).
Assay [6] in a line: qHTS assay to identify small molecule antagonists of the androgen receptor (AR) signaling pathway using the MDA cell line - cell viability counter screen (AID 743041; further: nearly all actives have a fitted effect of over 45% in size; further: potency means the concentration at half of the fitted maximal effect). A digest of the protocol:
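Same-well cytotoxicity was assessed by CellTiter-Fluor in MDA-kb2 AR-luc cells after 16 h of compound treatment under R1881 agonism.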

For assay [7], the system named is thyroid hormone receptor (rat, GH3 cells). Description: qHTS assay to identify small molecule agonists of the thyroid receptor (TR) signaling pathway (AID 743066; calls by dose curve; further: on the % scale 0 is the no-effect control and ±100 the full control effect).
Assay [8] in a line: qHTS assay to identify small molecule antagonists of the estrogen receptor alpha (ER-alpha) signaling pathway - cell viability counter screen (AID 743074; calls by dose curve;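 further: HEK293 cells carrying ER-alpha-UAS-bla reporter stimulated with 17beta-estradiol; nearly all actives have a fitted effect of over 45% in size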; further: potency means the concentration at half of the fitted maximal effect).
A short description of assay [9]: qHTS assay to identify small molecule antagonists of the estrogen receptor alpha (ER-alpha) signaling pathway using the BG1 cell line - cell viability counter screen (AID 743081).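 Further: compound given together with 17beta-estradiol as the ER stimulus; nearly all actives have a fitted effect of over 45% in size.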 Further: potency means the concentration at half of the fitted maximal effect.
Another assay addresses Aromatase (Homo sapiens) (UniProt P11511). The experiment in a line: qHTS assay to identify aromatase inhibitors (AID 743083). Further: nearly all actives have a fitted effect of over 55% in size. Further: potency means the concentration at half of the fitted maximal effect.
In assay [10] the target is Androgen receptor (Homo sapiens) (UniProt P10275). Description: qHTS assay to identify small molecule agonists of the androgen receptor (AR) signaling pathway using the MDA cell line (AID 743040; further: on the % scale 0 is the no-effect control and ±100 the full control effect; nearly all actives have a fitted effect of over 20% in size). Summed up: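 Human breast carcinoma MDA-kb2 reporter cells (MMTV-luc, AR/GR elements) were treated for 16 h at 37C in 0% CO2 following a 5 h settling period. Signal was quantified by ONE-Glo luminescence.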
Androgen receptor (Homo sapiens), sequence (P10275 whole entry, looked up): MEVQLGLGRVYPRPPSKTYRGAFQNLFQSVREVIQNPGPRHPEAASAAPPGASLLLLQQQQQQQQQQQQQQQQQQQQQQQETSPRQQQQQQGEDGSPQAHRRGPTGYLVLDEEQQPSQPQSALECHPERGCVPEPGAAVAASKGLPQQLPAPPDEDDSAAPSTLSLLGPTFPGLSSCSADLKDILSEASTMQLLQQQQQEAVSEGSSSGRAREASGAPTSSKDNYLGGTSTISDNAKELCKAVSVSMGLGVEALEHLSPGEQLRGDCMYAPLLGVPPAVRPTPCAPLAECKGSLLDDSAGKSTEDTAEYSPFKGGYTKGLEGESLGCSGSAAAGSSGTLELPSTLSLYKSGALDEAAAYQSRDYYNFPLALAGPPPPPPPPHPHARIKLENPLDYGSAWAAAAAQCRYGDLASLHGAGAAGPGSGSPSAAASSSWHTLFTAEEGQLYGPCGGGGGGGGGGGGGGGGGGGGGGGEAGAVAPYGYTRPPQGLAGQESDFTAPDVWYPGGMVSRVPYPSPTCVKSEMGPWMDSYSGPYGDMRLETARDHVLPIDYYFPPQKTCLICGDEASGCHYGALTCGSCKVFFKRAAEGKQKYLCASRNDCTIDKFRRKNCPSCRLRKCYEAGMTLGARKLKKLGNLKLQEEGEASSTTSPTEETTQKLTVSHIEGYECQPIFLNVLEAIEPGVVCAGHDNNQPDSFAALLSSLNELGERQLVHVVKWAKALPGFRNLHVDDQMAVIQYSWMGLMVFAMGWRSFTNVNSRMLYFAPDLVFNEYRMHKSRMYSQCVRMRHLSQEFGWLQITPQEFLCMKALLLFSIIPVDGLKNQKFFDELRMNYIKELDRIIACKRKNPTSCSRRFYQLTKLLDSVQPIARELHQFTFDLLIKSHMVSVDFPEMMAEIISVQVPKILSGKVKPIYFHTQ

The target is the same in assay [11]. Description: qHTS assay to identify small molecule antagonists of the androgen receptor (AR) signaling pathway using the MDA cell line (AID 743042; further: on the % scale 0 is the no-effect control and ±100 the full control effect; nearly all actives have a fitted effect of over 55% in size). A digest of the protocol: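 MDA-kb2 breast carcinoma cells carrying MMTV-luciferase (AR/GR responsive) were co-treated with compounds and the agonist R1881 for 16 h at 37C. Inhibition read as ONE-Glo luminescence; CellTiter-Fluor fluorescence measured in parallel for cytotoxicity.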

Assay [12] in a line: qHTS assay to identify small molecule antagonists of the thyroid receptor (TR) signaling pathway - cell viability counter screen (AID 743064). Further: nearly all actives have a fitted effect of over 50% in size. Further: potency means the concentration at half of the fitted maximal effect. Summed up: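 GH3.TRE-Luc rat pituitary cells carrying a TRE-luciferase reporter were treated with compound plus 1 nM T3 (final) for 23.5 h at 37 °C. Viability was then read in the same wells by CellTiter-Fluor fluorescence after a further 30 min.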

The target in assay [13] is Estrogen receptor (Homo sapiens) (UniProt P03372). The experiment in a line: qHTS assay to identify small molecule agonists of the estrogen receptor alpha (ER-alpha) signaling pathway (AID 743075; calls by dose curve;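 further: HEK293 GripTite cells with ER-alpha and UAS-driven beta-lactamase reporter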; further: potency means the concentration at half of the fitted maximal effect; on activation: on the % scale 0 is the no-effect control and ±100 the full control effect). As to conditions: HEK293 ER-alpha-UAS-bla, beta-lactamase FRET ratio, 18 h; activation: at 70.1 µM (top of the series).
Estrogen receptor (Homo sapiens), sequence (P03372 whole entry, looked up): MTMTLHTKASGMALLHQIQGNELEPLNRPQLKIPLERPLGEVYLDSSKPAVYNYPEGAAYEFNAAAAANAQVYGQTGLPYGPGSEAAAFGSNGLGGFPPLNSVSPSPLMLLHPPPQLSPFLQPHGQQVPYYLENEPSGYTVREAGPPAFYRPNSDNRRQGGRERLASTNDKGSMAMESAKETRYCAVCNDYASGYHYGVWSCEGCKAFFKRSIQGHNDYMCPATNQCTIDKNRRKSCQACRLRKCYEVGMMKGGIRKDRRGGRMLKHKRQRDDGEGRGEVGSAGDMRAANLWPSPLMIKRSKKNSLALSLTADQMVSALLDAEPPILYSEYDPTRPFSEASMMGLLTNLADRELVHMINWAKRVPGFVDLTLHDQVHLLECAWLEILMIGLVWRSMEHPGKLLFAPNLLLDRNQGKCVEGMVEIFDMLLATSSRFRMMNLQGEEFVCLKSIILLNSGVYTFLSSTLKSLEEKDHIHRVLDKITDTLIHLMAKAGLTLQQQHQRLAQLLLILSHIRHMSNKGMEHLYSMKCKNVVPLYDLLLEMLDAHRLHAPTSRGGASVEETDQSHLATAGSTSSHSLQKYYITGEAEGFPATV
Assay [14] can be described thus: qHTS assay to identify small molecule antagonists of the estrogen receptor alpha (ER-alpha) signaling pathway using the BG1 cell line (AID 743080; calls by dose curve;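 further: BG1 cells stimulated with 17beta-estradiol alongside compound; on the % scale 0 is the no-effect control and ±100 the full control effect; nearly all actives have a fitted effect of over 25% in size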). Summed up: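 BG1Luc4E2, endogenous ER-alpha, 4xERE-luc; 5 d charcoal-stripped FBS, phenol red free; 24 h plating; cpd + 17beta-estradiol 21.5 h, 37 C/5% CO2; CellTiter-Fluor viability 30 min, then ONE-Glo luciferase 30 min RT.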

The nature of assay [15]: qHTS assay to identify small molecule antagonists of the thyroid receptor (TR) signaling pathway (AID 743065). Further: nearly all actives have a fitted effect of over 55% in size. Further: potency means the concentration at half of the fitted maximal effect. A digest of the protocol:
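GH3.TRE-Luc rat pituitary cells (two TREs driving luciferase) were dosed with compound, then stimulated with 1 nM T3 (final) for 23.5 h at 37 C. ONE-Glo luminescence was the read-out, with CellTiter-Fluor fluorescence as the cytotoxicity counter-screen.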

For assay [16], the target named is Estrogen receptor (Homo sapiens) (UniProt P03372). The experiment in a line: qHTS assay to identify small molecule antagonists of the estrogen receptor alpha (ER-alpha) signaling pathway (AID 743069; active means well fitted curve in the direction sought with a large enough effect in the signal ratio in the repeat runs, not every such curve was filed as active; inconclusive means weak or mixed curves, or effect the other way; inactive means no such curve, though single readings can be large or run the other way; the % refers to the signal ratio; further: potency means the concentration at half of the fitted maximal effect). A digest of the protocol:
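Reporter cells (ER-alpha-bla, HEK293 background) are conditioned overnight in stripped-serum medium (2% charcoal-stripped FBS). Compound and 17beta-estradiol exposure runs 18 hr at 37C, 5% CO2.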

Assay [17] has the same target. The experiment in a line: qHTS assay to identify small molecule agonists of the estrogen receptor alpha (ER-alpha) signaling pathway using the BG1 cell line (AID 743079). Further: on the % scale 0 is the no-effect control and ±100 the full control effect; nearly all actives have a fitted effect of over 20% in size. To be noted: BG1Luc4E2 cells, ERE-luciferase agonist, 22 h.
Assay [18] concerns the target Androgen receptor (Homo sapiens) (UniProt P10275). The experiment in a line: qHTS assay to identify small molecule antagonists of the androgen receptor (AR) signaling pathway (AID 743035; active means well fitted inhibition curve with a large enough effect in the signal ratio in the repeat runs, not every such curve was filed as active; inconclusive means weak or mixed curves, or effect the other way; inactive means no such curve, though single readings can be large or run the other way; the % refers to the signal ratio; further: potency means the concentration at half of the fitted maximal effect). A digest of the protocol: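 Beta-lactamase FRET read (2 h RT incubation with LiveBLAzer B/G) following 16 h of compound plus R1881 treatment of AR-UAS-bla HEK293 cells, which had been pre-incubated 4 h at 37C.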

“And” between values parts separate entries of the source, which are not always exact repeats. Identical values can stand only once. A structure can be active in one record and inactive in another. The source made the active and inactive calls. Unless noted, the call rests on the fitted dose curve; in most records, active means well fitted curve in the direction sought with a large enough effect in the repeat runs; inconclusive means weak or mixed curves; inactive means no such curve, though single readings can be large; an effect the other way counts as inactive or inconclusive.

Aromatase (Homo sapiens), sequence (P11511 whole entry, looked up): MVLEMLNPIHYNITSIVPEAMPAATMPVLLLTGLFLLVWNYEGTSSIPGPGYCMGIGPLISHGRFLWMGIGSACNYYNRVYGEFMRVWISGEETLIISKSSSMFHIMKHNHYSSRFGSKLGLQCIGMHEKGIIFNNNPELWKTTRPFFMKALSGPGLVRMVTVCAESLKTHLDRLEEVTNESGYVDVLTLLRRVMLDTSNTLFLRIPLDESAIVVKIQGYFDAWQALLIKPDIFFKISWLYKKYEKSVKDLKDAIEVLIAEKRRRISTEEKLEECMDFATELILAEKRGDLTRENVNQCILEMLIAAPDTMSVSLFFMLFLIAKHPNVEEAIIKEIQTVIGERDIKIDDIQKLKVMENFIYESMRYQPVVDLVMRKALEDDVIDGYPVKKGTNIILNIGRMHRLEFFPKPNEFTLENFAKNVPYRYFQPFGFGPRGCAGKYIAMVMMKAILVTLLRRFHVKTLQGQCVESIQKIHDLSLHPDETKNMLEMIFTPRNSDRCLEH

Regarding `CCN(C(=O)c1cc(C)cc(OC[C@H](C)Nc2ccncc2)c1)C(C)C`, the Potency entry in assay [1], in [5], in assay [6], in [7], in assay [8] and in assay [9] was “inactive” throughout. Also, the Potency result with Aromatase (Homo sapiens) was “inactive”. In addition, the figures for the Potency in assay [2], in assay [3] and in assay [4] were 19.1 µM (active), 19.1 µM (active) and 17 µM (active), respectively.

Take `Cc1nc(-c2ccc3c(c2)CCN(CCC2CCC(NC(=O)/C=C/c4ccc(F)cc4)CC2)CC3)no1` (stereo not given): the Potency entry in [1], in assay [10], in assay [6], in [11], in assay [7] and in [8] was “inactive” throughout. Moreover, the Potency result (in assay [14]; in [9]; with Aromatase (Homo sapiens)) was “inactive” throughout. Besides, the Potency in [2] was 0.386 µM (active); in assay [3] it was 0.687 µM (active); in assay [4] it was 0.546 µM (active); in assay [12], 10.9 µM (active); in [13] it was 9.79 µM [inconclusive] (active).

Turning to `CCCCCCCCCCCC[N+](C)(C)CCCCCCCCCCCC`, the Potency was 24.5 µM (active) in assay [1]; 4.33 µM (active) in [2]; 3.86 µM (active) in assay [3]; 4.33 µM (active) in assay [4]; 27.3 µM (active) in assay [6]; 24.3 µM (active) in assay [12]. For the same compound, the Potency in assay [15] is 17.2 µM (active); in assay [8], 24.5 µM (active); in assay [9], 68.6 µM (active); with Aromatase (Homo sapiens), 17.2 µM (active). The Potency result in assay [7] and in assay [16] was “inactive” throughout.

On to `CC/C(=C(\c1ccc(O)cc1)c1ccc(OCCN(C)C)cc1)c1ccccc1`, for which the Potency is 24.6 µM (active) in [1]; 2.74 µM (active) in assay [2]; 0.434 µM (active) in [3]; 1.09 µM (active) in assay [4]; 5.46 µM (active) in assay [12]; 12.2 µM (active) in assay [15]. In addition, the values for the Potency (in assay [8]; in assay [9]; with Aromatase (Homo sapiens)) were 39 µM (active), 68.7 µM (active) and 0.0217 µM (active), respectively. The Potency entry in assay [10], in assay [6] and in assay [7] was “inactive” throughout.

With `Cc1ccc(-n2nc(C(C)(C)C)cc2NC(=O)Nc2ccc(OCCN3CCOCC3)c3ccccc23)cc1`, the Potency result in assay [1], in [5], in [6], in [12], in assay [7] and in [8] was “inactive” in each case. Moreover, the Potency entry (in assay [13]; in assay [9]; with Aromatase (Homo sapiens)) was “inactive” in each case. The Potency in assay [2] is 18.8 µM (active); in [3] it was 26.6 µM (active); in assay [4], 26.6 µM (active); in assay [16], 13.4 µM [inconclusive] (active).

Consider `O=[N+]([O-])c1cc([N+](=O)[O-])c2ccc(S(=O)(=O)O)cc2c1O`, for which the Potency entry in assay [1], in assay [2], in [3], in [4], in assay [5] and in assay [8] was “inactive” each time. In addition, the Potency in assay [6] was 27.1 µM (active); in [9] it was 54.2 µM (active).

Turning to `NC(=O)CC[C@@H]1NC(=O)[C@H](Cc2ccccc2)NC(=O)[C@H](Cc2ccc(O)cc2)NC(=O)CCSSC[C@@H](C(=O)N2CCC[C@H]2C(=O)N[C@@H](CCCN=C(N)N)C(=O)NCC(N)=O)NC(=O)[C@H](CC(N)=O)NC1=O`, the Potency result in [1], in [2], in [3], in assay [4], in assay [5] and in assay [6] was “inactive” in each case. Moreover, the Potency entry (in [8]; in assay [9]; in the assay with Aromatase (Homo sapiens)) was “inactive” each time.

Consider `CCCCCOC(=O)CCCC`, for which the Potency result in [1], in assay [2], in assay [3], in assay [4], in assay [5] and in assay [6] was “inactive” throughout. For the same compound, the Potency entry in [15], in assay [7], in assay [16], in assay [8], in assay [13] and in assay [14] was “inactive” each time. Moreover, the Potency result (in [9]; with Aromatase (Homo sapiens)) was “inactive” throughout. Also, in assay [17] (at 70.3 µM (top of the series)), the activation is -1.52% (inactive).

On to `O=C(Nc1cccc(Cl)c1)OCC#CCCl`, for which the Potency in [1] was 54.9 µM (active); in [2], 24.3 µM (active); in assay [3], 21.7 µM (active); in assay [4], 13.7 µM (active); in [5], 49 µM (active); in [12] it was 24.3 µM (active). The results for the Potency (in [15]; in the assay with Aromatase (Homo sapiens)) were 17.2 µM (active) and 21.7 µM (active), respectively. Further, the Potency result in assay [13] is “inactive”.

On to `Clc1ccccc1C(c1ccccc1)(c1ccccc1)n1ccnc1`, for which the Potency entry in assay [1], in [6], in assay [7], in assay [13] and in [9] was “inactive” throughout. In addition, the Potency in [2] is 5.07 µM (active) and 5.45 µM (active); in assay [3] it was 10.1 µM (active) and 15.4 µM (active); in [4], 8.04 µM (active) and 3.44 µM (active); in assay [12], 8.04 µM (active) and 21.7 µM (active); in assay [15], 3.59 µM (active) and 3.86 µM (active); in assay [16], 6.44 µM [inconclusive] (active) and 15.5 µM [inconclusive] (active). For the same compound, the Potency result in [8] was “inactive and 54.9 µM (active)”; in the assay with Aromatase (Homo sapiens), 4.52 µM (active) and 6.86 µM (active). Also, the activation in [17] (at 32.5 µM (top of the series)) is -14.7% (inactive).

Take `CCc1cc(Cc2cc(CC)cc(C(C)(C)C)c2O)c(O)c(C(C)(C)C)c1`: the Potency was 11 µM (active) in [1]; 21.7 µM (active) in assay [2]; 19.3 µM (active) in assay [3]; 15.4 µM (active) in assay [4]; 13.8 µM (active) in assay [18]; 7.7 µM (active) in [12]. The Potency in assay [15] was 6.11 µM (active); in assay [8], 15.5 µM (active); in [9], 68.6 µM (active); with Aromatase (Homo sapiens) it was 30.6 µM (active). For the same compound, the Potency result in [10], in assay [6] and in assay [7] was “inactive” each time.

Take `Cc1cc(N)c(S(=O)(=O)O)cc1Cl`: the Potency entry in assay [1], in assay [2], in [3], in assay [4], in [5] and in assay [6] was “inactive” in each case. The Potency result (in assay [15]; in assay [7]; in assay [8]; in assay [9]; in the assay with Aromatase (Homo sapiens)) was “inactive” each time.
